This note sets out measurements from PubChem BioAssay (EPA / NIEHS).

Common to all, as to conditions: mRNA level, 48 h; actives raise or lower the signal
Read-out in assay [1]: Broad substrate specificity ATP-binding cassette transporter ABCG2 (Homo sapiens) (UniProt Q9UNQ0)
Kind of assay: LTEA_HepaRG_ABCG2: Life Technologies and Expression Analysis (LTEA) Assay for ABC Transporter (ABCG2) using HepaRG (AID 2283465). In outline: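 ABCG2 transcript was quantified by TaqMan qRT-PCR against three housekeeping genes in HepaRG cells. Cells were treated in duplicate for 48 h across an 8-point half-log series up to 100 uM, with 0.5% DMSO vehicle. Gain or loss versus DMSO was fit.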

Read-out in assay [2]: ATP-citrate lyase (ACLY), ACLY (gene 47)
Kind of assay: LTEA_HepaRG_ACLY: Life Technologies and Expression Analysis (LTEA) Assay for ATP-citrate lyase (ACLY) using HepaRG (AID 2283466). In outline:
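ACLY mRNA quantified by qRT-PCR on Fluidigm arrays against three housekeeping genes, after 48 h chemical treatment of HepaRG cells (top concentration 100 uM, half-log steps, 0.5% DMSO vehicle). Up- or down-regulation fitted relative to DMSO.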

Read-out in assay [3]: Peroxisomal acyl-coenzyme A oxidase 1 (ACOX1) gene, ACOX1 (gene 51)
Kind of assay: LTEA_HepaRG_ACOX1: Life Technologies and Expression Analysis (LTEA) Assay for Peroxisomal acyl-coenzyme A oxidase 1 (ACOX1) gene using HepaRG (AID 2283467). The essentials:
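ACOX1 transcript levels were quantified by TaqMan qRT-PCR against three housekeeping genes after 48 h chemical exposure of differentiated human HepaRG cells. Exposure used eight half-log steps topping at 100 uM, 0.5% DMSO vehicle, in duplicate. Bidirectional curve fits were made relative to DMSO.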

Read-out in assay [4]: Alkaline Phosphatase, Placental (ALPP) gene, ALPP (gene 250)
Kind of assay: LTEA_HepaRG_ALPP: Life Technologies and Expression Analysis (LTEA) Assay for Alkaline Phosphatase, Placental (ALPP) gene using HepaRG (AID 2283468).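 For AC50: differentiated human HepaRG liver cells in serum-free induction medium.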 The essentials:
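qRT-PCR readout of ALPP mRNA (Fluidigm TaqMan), normalized to ACTB/GAPDH/POLR2A, after 48 h chemical exposure of HepaRG cells; 8-point half-log series, top 100 uM, 0.5% DMSO vehicle. Bidirectional curve fit versus DMSO baseline.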

Read-out in assay [5]: Bcl-2 (BAD) gene, BAD (gene 572)
The experiment in a line: LTEA_HepaRG_BAD: Life Technologies and Expression Analysis (LTEA) Assay for Bcl-2 (BAD) gene using HepaRG (AID 2283469). The essentials:
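Read-out: qRT-PCR of BAD mRNA, normalized to three housekeeping genes. Human HepaRG cultures got 48 h chemical exposure in 0.5% DMSO, duplicate eight-point half-log series topping at 100 uM. Gain or loss of signal fitted versus DMSO vehicle.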

Read-out in assay [6]: Bcl-2 (BAX) gene, BAX (gene 581)
The experiment in a line: LTEA_HepaRG_BAX: Life Technologies and Expression Analysis (LTEA) Assay for Bcl-2 (BAX) gene using HepaRG (AID 2283470). The essentials:
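Cells were thawed, plated for 48 h, moved to serum-free induction medium and dosed for 48 h (highest concentration 100 uM, half-log steps, 0.5% DMSO). Total RNA was then analysed for BAX expression by qRT-PCR.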

Read-out in assay [7]: adenosine kinase (ADK) gene, ADK (gene 132)
The experiment in a line: LTEA_HepaRG_ADK: Life Technologies and Expression Analysis (LTEA) Assay for adenosine kinase (ADK) gene using HepaRG (AID 2283471). The essentials:
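Read-out is ADK transcript level measured by qRT-PCR and normalised to three housekeeping genes. Cells are human HepaRG, dosed for 48 h at up to 100 uM in 0.5% DMSO. Gain or loss of signal is fitted against DMSO controls.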

Read-out in assay [8]: Alpha-fetoprotein (AFP) gene, AFP (gene 174)
The experiment in a line: LTEA_HepaRG_AFP: Life Technologies and Expression Analysis (LTEA) Assay for Alpha-fetoprotein (AFP) gene using HepaRG (AID 2283472). In outline: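 Chemicals were tested on differentiated HepaRG cells for 48 hours at eight concentrations up to 100 uM, with 0.5% DMSO as vehicle. AFP expression was then quantified by qRT-PCR and analyzed for gain or loss relative to DMSO.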

Read-out in assay [9]: Apolipoprotein A-V (APOA5) gene, APOA5 (gene 116519)
The experiment in a line: LTEA_HepaRG_APOA5: Life Technologies and Expression Analysis (LTEA) Assay for Apolipoprotein A-V (APOA5) gene using HepaRG (AID 2283474). In outline: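 HepaRG, 48 h chemical exposure in serum-free induction medium, 8-pt half-log series (top 100 uM), 0.5% DMSO vehicle, duplicates. Readout: APOA5 mRNA by qRT-PCR, housekeeping-normalized; bidirectional fit vs DMSO baseline.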

Read-out in assay [10]: Apoptosis regulator Bcl-2 (Homo sapiens) (UniProt P10415)
Kind of assay: LTEA_HepaRG_BCL2: Life Technologies and Expression Analysis (LTEA) Assay for Bcl-2 gene using HepaRG (AID 2283475). In outline:
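Plated human HepaRG cells are exposed to test chemicals for 48 h across eight concentrations from 100 uM downward in half-log steps (0.5% DMSO). BCL2 expression is then measured by qRT-PCR with housekeeping normalisation and fitted bidirectionally against vehicle.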

Read-out in assay [11]: Bcl-2 (BID) gene, BID (gene 637)
Kind of assay: LTEA_HepaRG_BID: Life Technologies and Expression Analysis (LTEA) Assay for Bcl-2 (BID) gene using HepaRG (AID 2283476). In outline:
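Cells are plated, cultured 48 h, switched to serum-free induction medium, then dosed 48 h (100 uM top, half-log steps, 0.5% DMSO). RNA is isolated and BID expression read by qRT-PCR.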

Read-out in a further assay: Caspase-3 (Homo sapiens) (UniProt P42574)
Kind of assay: LTEA_HepaRG_CASP3: Life Technologies and Expression Analysis (LTEA) Assay for cysteine-aspartic acid protease (CASP3) using HepaRG (AID 2283477). The essentials:
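HepaRG, 48 h exposure, 8 conc. (top 100 uM, half-log steps, duplicate), 0.5% DMSO vehicle; qRT-PCR of CASP3 transcript, housekeeping-normalised (ACTB/GAPDH/POLR2A); bidirectional curve fit vs DMSO baseline.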

Read-out in assay [12]: Cytochrome P450 (CYP24A1), CYP24A1 (gene 1591)
Kind of assay: LTEA_HepaRG_CYP24A1: Life Technologies and Expression Analysis (LTEA) Assay for Cytochrome P450 (CYP24A1) using HepaRG (AID 2283478). The essentials:
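qRT-PCR read-out: CYP24A1 transcript levels normalized to three housekeeping genes, bidirectional curve fits against 0.5% DMSO baseline. Human HepaRG cells treated 48 h with chemicals at eight concentrations from 100 uM in half-log steps.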

Read-out in assay [13]: Cytochrome P450 (CYP1A2), CYP1A2 (gene 1544)
The experiment in a line: LTEA_HepaRG_CYP1A2: Life Technologies and Expression Analysis (LTEA) Assay for Cytochrome P450 (CYP1A2) using HepaRG (AID 2283479). In outline:
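HepaRG, 48 h exposure, top 100 uM, half-log 8-pt, 0.5% DMSO vehicle, duplicates. Readout: TaqMan qRT-PCR of CYP1A2 mRNA, housekeeping-normalized (ACTB/GAPDH/POLR2A). Gain/loss fit relative to DMSO baseline.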

Read-out in assay [14]: cysteine-aspartic acid protease (CASP8), CASP8 (gene 841)
The experiment in a line: LTEA_HepaRG_CASP8: Life Technologies and Expression Analysis (LTEA) Assay for cysteine-aspartic acid protease (CASP8) using HepaRG (AID 2283480). The essentials: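 CASP8 transcript measured by TaqMan qRT-PCR with ACTB/GAPDH/POLR2A normalization, after 48 h chemical exposure of HepaRG cells in serum-free induction medium. Eight concentrations, top 100 uM, half-log steps, 0.5% DMSO vehicle; fits in both directions versus DMSO.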

Read-out in assay [15]: Cytochrome P450 (CYP2B6), CYP2B6 (gene 1555)
Kind of assay: LTEA_HepaRG_CYP2B6: Life Technologies and Expression Analysis (LTEA) Assay for Cytochrome P450 (CYP2B6) using HepaRG (AID 2283481). In outline: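 Read-out is CYP2B6 mRNA by TaqMan qRT-PCR, normalized to three housekeeping genes and fitted bidirectionally against 0.5% DMSO baseline. Human HepaRG cells received test chemicals for 48 h, top concentration 100 uM, half-log dilutions.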

Read-out in assay [16]: Cytochrome P450 2C19 (Homo sapiens) (UniProt P33261)
The experiment in a line: LTEA_HepaRG_CYP2C19: Life Technologies and Expression Analysis (LTEA) Assay for CYP2C19 using HepaRG (AID 2283482). The essentials: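 HepaRG, 48 h chemical exposure, 8-pt half-log series from 100 uM in 0.5% DMSO, duplicates. Readout: CYP2C19 mRNA by TaqMan qRT-PCR, housekeeping-normalized. Bidirectional fit vs DMSO baseline; phenobarbital 1mM as induction control.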

Read-out in another assay: CYP2C8 (gene 1558)
The experiment in a line: LTEA_HepaRG_CYP2C8: Life Technologies and Expression Analysis (LTEA) Assay for CYP2C8 using HepaRG (AID 2283483). The essentials:
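CYP2C8 expression measured by TaqMan qRT-PCR and normalized to three housekeeping genes. HepaRG cultures were treated for 48 h with an eight-point half-log series topping at 100 uM, vehicle 0.5% DMSO, duplicates; fitted both directions against DMSO.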

Read-out in another assay: BCL2L11 (gene 10018)
Kind of assay: LTEA_HepaRG_BCL2L11: Life Technologies and Expression Analysis (LTEA) Assay for Bcl-2 (BCL2L11) gene using HepaRG (AID 2283473). The essentials: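 HepaRG, 48 h exposure, 8-pt half-log series from 100 uM in 0.5% DMSO, duplicates; qRT-PCR (Fluidigm TaqMan) for BCL2L11, housekeeping-normalized; bidirectional curve fit relative to DMSO baseline.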

Activity calls are given as the source filed them. Rule for the calls: active = hit-call score of the fitted dose curve at least 0.9, where 1 is the maximum; inactive = score below 0.9.

Broad substrate specificity ATP-binding cassette transporter ABCG2 (Homo sapiens), sequence (Q9UNQ0 whole entry, looked up): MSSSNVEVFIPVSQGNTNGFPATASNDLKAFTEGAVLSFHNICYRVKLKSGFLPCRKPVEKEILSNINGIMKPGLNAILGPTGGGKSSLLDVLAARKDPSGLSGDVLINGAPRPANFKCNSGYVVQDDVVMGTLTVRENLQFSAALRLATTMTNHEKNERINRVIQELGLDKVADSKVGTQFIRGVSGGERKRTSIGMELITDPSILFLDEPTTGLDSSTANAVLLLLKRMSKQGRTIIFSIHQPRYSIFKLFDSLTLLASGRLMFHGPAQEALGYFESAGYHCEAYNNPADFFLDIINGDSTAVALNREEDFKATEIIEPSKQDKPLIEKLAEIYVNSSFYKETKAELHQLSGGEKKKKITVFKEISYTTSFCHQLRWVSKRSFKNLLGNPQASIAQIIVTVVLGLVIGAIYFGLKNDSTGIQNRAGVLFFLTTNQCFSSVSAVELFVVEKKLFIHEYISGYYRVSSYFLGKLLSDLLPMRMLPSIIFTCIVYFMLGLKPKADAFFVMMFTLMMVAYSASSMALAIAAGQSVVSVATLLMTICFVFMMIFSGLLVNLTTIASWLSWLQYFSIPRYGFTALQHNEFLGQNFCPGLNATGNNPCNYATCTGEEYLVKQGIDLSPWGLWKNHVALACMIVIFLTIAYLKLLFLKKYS
Apoptosis regulator Bcl-2 (Homo sapiens), sequence (P10415 whole entry, looked up): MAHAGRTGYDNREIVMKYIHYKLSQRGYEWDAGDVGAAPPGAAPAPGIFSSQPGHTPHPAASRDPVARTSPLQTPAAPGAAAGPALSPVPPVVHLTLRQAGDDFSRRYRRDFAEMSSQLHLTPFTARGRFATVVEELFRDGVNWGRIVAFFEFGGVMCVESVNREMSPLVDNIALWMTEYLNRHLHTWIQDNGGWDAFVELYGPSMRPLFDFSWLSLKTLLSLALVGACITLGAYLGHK
Caspase-3 (Homo sapiens), sequence (P42574 whole entry, looked up): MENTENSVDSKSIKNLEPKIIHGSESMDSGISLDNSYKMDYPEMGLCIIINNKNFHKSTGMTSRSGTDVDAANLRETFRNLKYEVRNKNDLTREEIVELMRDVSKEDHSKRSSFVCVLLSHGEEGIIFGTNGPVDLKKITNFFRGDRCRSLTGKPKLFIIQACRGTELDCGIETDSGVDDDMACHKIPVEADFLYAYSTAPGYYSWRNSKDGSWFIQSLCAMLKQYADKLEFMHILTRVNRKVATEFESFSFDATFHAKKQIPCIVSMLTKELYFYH
Cytochrome P450 2C19 (Homo sapiens), sequence (P33261 whole entry, looked up): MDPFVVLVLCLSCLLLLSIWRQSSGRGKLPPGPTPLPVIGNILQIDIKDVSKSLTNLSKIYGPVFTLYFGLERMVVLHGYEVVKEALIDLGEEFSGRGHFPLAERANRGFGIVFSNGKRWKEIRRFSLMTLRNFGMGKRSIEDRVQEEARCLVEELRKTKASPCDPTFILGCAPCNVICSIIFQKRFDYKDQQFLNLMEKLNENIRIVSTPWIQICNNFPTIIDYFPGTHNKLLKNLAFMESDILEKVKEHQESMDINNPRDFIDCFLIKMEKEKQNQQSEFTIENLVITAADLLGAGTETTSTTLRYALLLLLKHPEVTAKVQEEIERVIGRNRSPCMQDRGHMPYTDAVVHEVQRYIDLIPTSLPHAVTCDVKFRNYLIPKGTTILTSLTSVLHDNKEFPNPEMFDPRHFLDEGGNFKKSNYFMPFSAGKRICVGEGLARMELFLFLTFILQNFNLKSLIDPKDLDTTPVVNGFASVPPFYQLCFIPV

The term AC50 denotes the concentration giving half of the maximal activity seen. Regarding `O=C(Nc1ccc([N+](=O)[O-])cc1Cl)c1cc(Cl)ccc1O`, the AC50 in assay [1] was 17 µM (active); in assay [2] it was 3.76 µM (active); in assay [3], 3.17 µM (active); in assay [4], 15.9 µM (active); in [5], 3.89 µM (active); in assay [6] it was 6.15 µM (active). For the same compound, the AC50 in [7] was 3.07 µM (active); in [8], 20.4 µM (active); in assay [9], 4.26 µM (active); in [10] it was 3.54 µM (active); with Caspase-3 (Homo sapiens), 1.89 µM (active); in assay [13], 0.744 µM (active). The AC50 in assay [14] is 12 µM (active); in assay [15], 3.89 µM (active); in [16], 2.22 µM (active); with CYP2C8 (gene 1558), 3.94 µM (active). The compound was classed as inactive in [11] and in [12].
Turning to `COC(=O)CSc1cc(N=c2sc(=O)n3n2CCCC3)c(F)cc1Cl`, the outcome in assay [1], in [2], in [3], in [4], in assay [5] and in assay [6] was inactive. Further, the compound was classed as inactive (in [7]; in assay [8]; with BCL2L11 (gene 10018); in [9]; in [10]; with Caspase-3 (Homo sapiens)). For the same compound, the call (in [12]; in assay [13]; in the assay with CYP2C8 (gene 1558)) was inactive. For the same compound, the AC50 in [15] was 38.8 µM (active); in [16], 24 µM (active).
On to `CCCOC(=O)NCCCN(C)C`, for which the compound was called inactive in assay [1], in assay [2], in [3], in [4], in assay [5] and in assay [6]. Also, the compound was called inactive (in assay [7]; in assay [8]; with BCL2L11 (gene 10018); in assay [9]; in assay [10]; with Caspase-3 (Homo sapiens)). For the same compound, the call (in assay [12]; in assay [13]; in assay [15]; in [16]; in the assay with CYP2C8 (gene 1558)) was inactive.
